Only some compounds are listed: those with a hit (about 2.1% of all), similar ones and a draw of the others.
FUS yeast rescue – suppressors of FUS proteinopathy in yeast; Potency, µM (titrated, usually from 76.6 µM), actives largely listed as activators; 390,000 compounds, 0.24% hits; AID 1347120; S. cerevisiae FUS-expressing, growth rescue, OD600, 24 h;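 also: plate controls were DMSO vehicle for no effect and reference control for full effect; nearly all actives have a fitted effect of over 55% in size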
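Compound concentration series was pinned onto galactose-induced FUS-expressing yeast seeded at OD 0.005. Plates sat 24hr at 30C; absorbance at 600 nm gave growth. DMSO served as background control.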
Abeta yeast res – A-beta toxicity reversal in yeast | yeast expressing A-beta42, growth rescue, OD600, 48 h; response scale: 0% DMSO, 100% iron-clioquinol control | Potency, µM (doses to about 46.1 µM), hits mostly activators | 410,000 compounds, 0.063% hits; also: nearly all actives have a fitted effect of over 55% in size
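Growth rescue measured by 600 nm absorbance after 48 h yeast culture at 30 C with compound. Values normalized between DMSO and an equimolar ferric chloride plus clioquinol control.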
aSyn yeast inh – rescues yeast growth from alpha-synuclein toxicity | 370,000 compounds, 0.14% hits | Yeast expressing alpha-synuclein, growth rescue, BacTiter-Glo, 24 h | AID 652106 | Potency, µM (doses to about 46.1 µM), for the others: top-dose growth rescue (activation), hits mostly activators; also: % of control where 0% means no effect; nearly all actives have a fitted effect of over 65% in size
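Rescue of yeast growth: cells expressing toxic alpha-synuclein, induced in galactose at OD600 0.02, incubated with compound 24 h at 30 C. ATP luminescence quantified growth; inhibitors of toxicity appear as activators.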
TDP-43 yeast inh – inhibitors of TDP-43 toxicity in yeast; TDP-43 expressing yeast growth rescue, BacTiter-Glo, 24 h; 410,000 compounds, 1.8% hits; AID 652104; Potency, µM (series often up to 46.1 µM), inactives show top-dose growth rescue (activation), hits mostly activators; also: % of control where 0% means no effect; nearly all actives have a fitted effect of over 50% in size
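Galactose-induced TDP-43 yeast, OD600=0.02, compound pinned; 24 hr, 30 deg C; BacTiter-Glo luminescence for growth. Inhibitors of TDP-43 toxicity read as activators.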
An asterisk follows results filed as active; i = inactive; u = inconclusive; x = no result given; ! = not confirmed by another sample; [ ] = dose if it differs, or a comment. Calls follow the shape of the dose curve; as a rule, active = well fitted curve in the direction sought with a large enough effect; inconclusive = small, poorly fitted or top-dose-only effect, or another doubt; inactive = no such curve, though single readings can be large; an effect the other way counts as inactive or inconclusive. Potency is read from the fitted curve at half-maximal effect.

SMILES	FUS yeast rescue	Abeta yeast res	aSyn yeast inh	TDP-43 yeast inh
Cc1c2n(c3ccccc13)CC/C2=N\O	i	i	3.8%	11.2µM*
Cc1ccc(C)c(S(=O)(=O)NCCc2csc(-c3ccc(Cl)cc3)n2)c1	i	i	x	22.4µM*
O=C(CSc1ccc(F)cc1)NCCSc1ccccc1	i	i	6.5%	12.6µM*
Cc1ccc(NC(=O)N2CCC(c3nc4ccc(Cl)cc4[nH]3)CC2)cc1F	i	x	x	x
CCC(Oc1ccc(F)cc1)C(=O)Nc1nc2c(s1)CCCC2 (stereo not drawn)	i	u	x	11.2µM*
N#CCCCSc1nnnn1-c1cccc(Cl)c1	i	i	2.8%	22.4µM*
Cc1cc(OCCCCN2C(=O)NC(C)(C)C2=O)cc(C)c1Cl	i	i	x	17.8µM*
O=C(COCc1cc(-c2ccc(F)cc2)on1)Nc1cccc(Cl)c1Cl	i	i	x	10.9%
COc1ccccc1C(=O)NCCSCc1c(F)cccc1Cl	i	i	1.9%	19.3%
COc1cccc(Nc2ncccc2C(=O)Nc2ccccc2)c1	i	i	-5.5%	22.4µM*
O=C(Cc1ccc(-c2ccccc2)cc1)NCCS(=O)(=O)N1CCN(c2cccc(Cl)c2)CC1	i	i	x	21.2%
Cc1onc(C(=O)Nc2ccccc2C(F)(F)F)c1[N+](=O)[O-]	i	i	-4.3%	12.3%
CCOc1ccc(NC(=O)Cn2cnc3c(oc4ccccc43)c2=O)cc1	i	i	x	0.0%[9.22 µM]
COC(=O)CCn1c(C)cc(C(=O)COc2ccccc2C(N)=O)c1C	i	i	5.7%	-11.6%
Cc1ccc(SCCN2CCC(NC(=O)OCc3ccccc3)CCC2=O)cc1 (stereo not drawn)	u	i	-0.1%	13.5%
Cc1nn(Cc2ccc(F)cc2)c(C)c1NC(=O)c1cnn2c1NC(c1ccccc1)CC2C(F)(F)F (stereo not drawn)	u	i	0.5%	3.1%
Cc1ccc(NC2=C(Cl)C(=O)OC2OC(C)C)cc1 (stereo not drawn)	i	i	-5.3%	u
N/C(=N\OC(=O)c1ccc(Cl)cc1Cl)c1ccncc1	i	i	-7.5%	20.1%
COC(=O)C1=C(C)NC(=O)CC1c1cccc(OC)c1OC (stereo not drawn)	i	i	0.6%	-24.5%
CN(C(=O)C1Cc2c(-c3ccc(Cl)cc3)ccnc2O1)c1ccccc1 (stereo not drawn)	i	i	-2.0%	22.4µM*
CC(=O)c1sc(Nc2cccc(C)c2)nc1C	i	i	0.2%	7.08µM*
COCCCN(Cc1ccco1)C(=O)c1cc2c(s1)-c1ccccc1OC2	u	i	1.8%	22.4µM*
Cc1cccc(Nc2nc(-c3ccc(F)c(C)c3)cs2)n1	i	u	-43.4%	14.1µM*
Cc1ccc(CNC(=O)c2nnn(Cc3ccc(F)cc3)c2N)cc1	i	i	x	23.5%
CC(=O)N(c1ccc(Cl)cc1)c1cn(C(C)=O)c2ccccc12	i	i	11.9%	20µM*
SMILES	FUS yeast rescue	Abeta yeast res	aSyn yeast inh	TDP-43 yeast inh
O/N=C/c1ccnc(SCc2ccc(Cl)cc2)n1	i	i	0.6%	10µM*
COC(=O)c1ccc(NC(=O)c2cc(S(=O)(=O)N3CCc4ccccc43)cn2C)cc1	i	i	x	9.3%
CCN(CC)CCCNc1sc(S(=O)(=O)c2ccccc2)nc1S(=O)(=O)c1ccc(Cl)cc1	i	i	x	24.9%
COCCNC(=S)N/N=C(\C)c1cccc(C(F)(F)F)c1	i	11.2µM*	-11.9%	-18.4%
Oc1ccccc1NCC(O)Cn1ccc2ccccc21 (stereo not drawn)	u	i	0.2%	0.1%
COc1cccc(OCC(=O)O/N=C(\N)c2ccc(OC)c(OC)c2)c1	x	i	11.2%	11.2µM*
CS(=O)(=O)Nc1ccccc1C(=O)OCC(=O)N1CCC(c2ccccc2)=N1	u	i	-10.2%	25.1µM*
Cc1ccccc1CNc1nc(N(C)C)nc2c1cnn2C	i	i	x	20µM*
O=C(COc1ccc(Br)cc1)NCC1COc2ccccc2O1 (stereo not drawn)	i	i	u	25.1µM*
CC(C)c1ccc(Nc2n[nH]c(=S)s2)cc1	i	i	-0.9%	14.1µM*
Cc1cc(C)cc(NC(=O)CCS(=O)(=O)c2ccc3c(c2)oc(=O)n3C)c1	i	i	x	11.2%
O=C(O)CC1(CC(=O)Nc2ccc(Oc3cccc(C(F)(F)F)c3)nc2)CCCC1	i	i	4.2%	12.2%
Cc1cccc(NC(=S)NNc2cccc(Cl)c2)c1	i	12.6µM*	12.6%	10.7%
COc1ccc(/C=C/C(=O)OCC(=O)NCCCc2ccccc2)cc1OC	i	i	1.5%	35.5µM*
CCN(C(=O)C1CCC(CNS(=O)(=O)c2cccc3nsnc23)CC1)c1ccccc1 (stereo not drawn)	i	i	x	16.5%
Cc1cc(C)nc(Nc2cccc(Cl)c2)n1	i	i	0.0%	8.91µM*
CCOc1ccc(C(=O)Nc2cccc(NC(=O)c3ccc(C(C)(C)C)cc3)c2)cc1Br	i	i	x	u
Oc1c(C(c2ccccc2F)N2CCOCC2)sc2nc(-c3ccco3)nn12 (stereo not drawn)	i	i	x	u
O=C(O)CC1CCC(=C(Cl)Cl)C1 (stereo not drawn)	i	i	11.2µM*	-8.0%
Cc1ccc(NC(=O)C(CC(C)C)N2Cc3ccccc3C2=O)cc1F (stereo not drawn)	i	i	x	18.2%
COCCn1cnnc1SCC(=O)Nc1sc2c(c1C#N)CCC2	x	i	-0.5%	3.6%
Cc1ccc(CS(=O)(=O)c2cn(CC(=O)N(C)c3ccccc3)c3ccccc23)cc1	31.6µM*	i	x	4.0%
COc1cc2c(C#N)c(N3CCCCC3)nc(N)c2c(N)n1	i	i	7.7%	u
COc1ccc(C2Nc3ccccc3C(=O)N2Cc2ccco2)cc1 (stereo not drawn)	x	x	0.0%	x
O=C1/C(=C/c2ccsc2)CC/C1=C\c1cccs1	x	x	-13.3%	x
COc1cc(/C=C2\C(=O)ON=C2c2ccc(Cl)cc2)ccc1O	u	i	3.6%	u
C=CCN=c1scc(-c2ccccc2)n1/N=C/c1ccccn1	i	u	-20.8%	22.4µM*!
Clc1cccc(-n2cc(-c3ccccc3)c3c(NC4CCCC4)ncnc32)c1	i	i	x	0.0%
COc1ccc(Nc2nc(-c3ccc(OC)cc3)cs2)cc1	i	i	-1.6%	4.5%
Cc1ccnc(Nc2nc(-c3ccc(O)cc3)cs2)c1	i	i	-15.6%	12.6µM*

Screening data as filed in PubChem.
